Measured values from PubChem BioAssay (NCI).
Compounds without any hit were thinned out: in the full panel of roughly 79,000, 15% have a hit. Unmarked numbers belong to inactive results. Activity calls are given as the source filed them. Cut-off read from the data, not from the text of the source: active = growth inhibition above about 70%; inactive = the rest.

Experiments:
[1] = NCI Yeast Anticancer Drug Screen. Data for the rad50 strain (AID 155);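 note: 0% = growth of vehicle-only cultures of the same strain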; conditions: S. cerevisiae rad50 strain growth inhibition; at 50.0 µM; active compounds read high
Summary of the method: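 Cells are treated with compound, grown, and their growth is then scored against vehicle-only cultures of the same repair-deficient yeast strain.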

[2] = NCI Yeast Anticancer Drug Screen. Data for the mec2-1 strain (AID 157); conditions: S. cerevisiae mec2-1 strain, at 50.0 µM, active compounds read high
Summary of the method: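 Vehicle-treated cultures served as reference for growth inhibition of compound-exposed mec2-1 yeast.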

[3] = NCI Yeast Anticancer Drug Screen. Data for the sgs1 mgt1 strain (AID 161);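 note: 0% = growth of cultures given vehicle only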; conditions: S. cerevisiae sgs1 mgt1 strain, at 50.0 µM, active compounds read high
Summary of the method: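 Genetically altered yeast, compound exposure, growth inhibition relative to vehicle.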

[4] = NCI Yeast Anticancer Drug Screen. Data for the cln2 rad14 strain (AID 165);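 note: 0% = growth equal to vehicle treated cultures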; conditions: S. cerevisiae cln2 rad14 strain, at 50.0 µM, active compounds read high
Summary of the method: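 Each compound was tested on cln2 rad14 yeast. Inhibition of growth was calculated against vehicle-exposed controls.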

[5] = NCI Yeast Anticancer Drug Screen. Data for the bub3 strain (AID 167); conditions: S. cerevisiae bub3 mutant strain, at 50.0 µM, active compounds read high
Summary of the method: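 Part of a panel of yeast mutants defective in DNA damage repair or cell cycle regulation. Each strain is grown with compound, and inhibition is calculated relative to solvent-treated cultures.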

[6] = NCI Yeast Anticancer Drug Screen. Data for the mlh1 rad18 strain (AID 175); conditions: S. cerevisiae mlh1 rad18 strain growth inhibition; at 50.0 µM; active compounds read high
Summary of the method: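 Vehicle-treated cultures served as the reference for growth inhibition in a yeast strain carrying DNA damage repair alterations exposed to each compound.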

SMILES | growth inhibition [1] [%] | growth inhibition [2] [%] | growth inhibition [3] | growth inhibition [4] | growth inhibition [5] [%] | growth inhibition [6] [%]
Cc1onc2c1c(=O)n(C)c(=O)n2C | -6.25 | -1.95 | -3.55% | -20.1% | -7.45 | -2.25
O=c1c(-c2ccccc2)coc2ccccc12 | -9 | 1.45 | 8.15% | -52% | -14.3 | 0.15
Cn1nc(-c2ccccc2)c(-c2ccccc2)c(C#N)c1=O | 0.05 | -3.55 | 0.4% | -22.6% | -1.8 | 0.8
CC(O)c1nc2c3ccccc3ccc2n1C (stereo not given) | -6.15 | -0.2 | -6.45% | -42.6% | -1.25 | -8.6
C[N+](C)(N)Cc1csc(-c2ccc(Cl)cc2)n1 | -31.3 | -39.3 | -12.7% | -8.1% | -24.6 | -10.5
CSc1nc(=O)cnn1C | -22.3 | -8.6 | -15.6% | -0.5% | -49.2 | -5.35
COC1=C2CC(C)CC(OC)C(O)C(C)/C=C(\C)C(OC(N)=O)C(OC)/C=C\C=C(/C)C(=O)NC(=C(C=NC(C)(C)C)C1=O)C2=O (stereo not given) | 9.15 | 23.2 | 23.2% | 46.1% | 6.4 | 18.5
CCCCOC(=O)/C=C/C(=O)N1CCN(C(=O)/C=C/C(=O)OCCCC)C(C)C1 (stereo not given) | 33.7 | 24.7 | 20.8% | -11.1% | 24.9 | 34.6
CCOC(=O)c1c(C)[nH]c(=S)c(C#N)c1-c1ccco1 | 17.7 | 6.15 | 10.8% | 4.4% | -3.35 | 28
COC1CC(OC2C(C)OC(OC3C(C)OC(OC4C(O)CC(O[C@H]5CC[C@@]6(C)C(=CC[C@]7(O)[C@@H]6C[C@@H](OC(=O)/C=C/c6ccccc6)[C@@]6(C)[C@]7(O)CC[C@@]6(O)C(C)=O)C5)OC4C)CC3OC)CC2OC)OC(C)C1O (stereo not given in full) | -13.4 | 7.95 | -8.6% | 16.2% | -6.75 | -53.8
Cc1ccc(N=Nc2ccc(C)cc2NC(=O)c2ccc(Cl)c(Cl)c2)cc1 | -9.6 | -11.2 | -12% | -13.1% | 7.8 | -20.4
CN(C)c1nc2[nH]ncc2c(=O)[nH]1 | 11.6 | 1.25 | 5.7% | -10.1% | 0.5 | 0.8
CCOC(=O)C[n+]1ccc(C(=O)OCC)cc1 | -7.1 | -15.2 | 0.05% | 2.3% | 11.1 | 3.5
CCCN1c2c3c(O)c4c(O)c(C)c5c(c4c2O)C(=O)C(C)(O/C=C/C(OC)C(C)C(OC(C)=O)C(C)C(O)C(C)C(O)C(C)/C=C/C=C(/C)C(=O)N3C1C)O5 (stereo not given) | 22.6 | 35.9 | 44% | 37.2% | 19 | 18.2
O=C(Nc1nc(C23CC4CC(CC(C4)C2)C3)cs1)c1cc2ccccc2oc1=O | -1.45 | -26.5 | -3.45% | -30.4% | -23.9 | -17.4
CC1CCc2c(nc(C#N)c(=N)n2O)C1 (stereo not given) | 8.25 | -3.2 | 6.8% | -40.2% | -12.2 | -6.75
O=S(=O)(O)c1cc2c3ccccc3ccc2c2ccccc12 | 1.75 | -5.35 | 13.8% | -15.5% | -1.35 | 21.8
COc1ccc(CC(NC(=O)OCc2ccccc2)C(=O)O)cc1 (stereo not given) | 1.15 | 4.15 | 2.7% | -52.1% | 18.7 | 6.6
COc1cccc(C(=O)O)c1O | -16.9 | -11.8 | -15.3% | -8.8% | -19.9 | -7.7
CCOC(=O)C(Cl)(Cl)C(Cl)(OCC)C(=O)OCC (stereo not given) | 16.1 | 26.1 | 26.8% | -24.4% | 34.5 | 22.2

SMILES | growth inhibition [1] [%] | growth inhibition [2] [%] | growth inhibition [3] | growth inhibition [4] | growth inhibition [5] [%] | growth inhibition [6] [%]
C=C1C(=O)OC2CC(=C)C3CC=C(C)C3CC12 (stereo not given) | 41.8 | 21.5 | 19% | 41.6% | 25.8 | 44.1
COC1=C(c2ccccc2)P(=O)(Cc2ccccc2)C(C)C1 (stereo not given) | -6.95 | 12.2 | 24.6% | -9.1% | 48.3 | 1.9
CCCCCCCCCCCCCCCCS(=O)(=O)N/N=C(/c1ccccc1Cl)N1CCOCC1 | -10.6 | -35.4 | -7.1% | 16.4% | -22.6 | -6.75
CC1(C)OCC(C2CCC3(C)C4=CCC5C(C)(C)C(O)CCC5(C)C4CCC23C)CC(O)C1O (stereo not given) | 59.6 | 57 | 72.3% (active) | 76.5% (active) | 64.8 | 31.9
COC1OC(COC(c2ccccc2)(c2ccccc2)c2ccccc2)C(OS(=O)(=O)c2ccc(C)cc2)C(OC(=O)c2ccccc2)C1OC(=O)c1ccccc1 (stereo not given) | 0.1 | -6.7 | -1.15% | -7.35% | 0.3 | 27.9
Clc1ccc2c(c1)[nH]c1c2nc2sccn21 | -7.25 | -14.7 | -0.3% | 1.15% | -12.9 | -10.1
Cn1c(=O)c2ncn(CC3CCCCC3)c2n(C)c1=O | 6.15 | 11.6 | 5.05% | -5.9% | 2.05 | -4.95
O=C1CCCC2=C1CC1=C(CCCC1=O)N2c1ccc([N+](=O)[O-])cc1 | -35.8 | -30.1 | -42% | -10.3% | 0.45 | -19.3
C/C=C(/C)C(=O)OC12CC(C)C3(O)C(C=C(CO)C[C@]4(O)C(=O)C(C)=CC34)C1C2(C)C (stereo not given in full) | 16.2 | 1.3 | -12.6% | -0.45% | 7.5 | 1.35
C=Cc1c(C)c(OC)cc2c1Oc1ccc(OC)c(C)c1CC2 | 0.75 | -0.2 | 19.5% | 8.35% | 13.8 | -23.6
COC(=O)C(CNc1ccc(S(N)(=O)=O)cc1)=[N+]=[N-] | 7.4 | 13.3 | 0.95% | -12.8% | 6.25 | 11.2
NC(=NC1CCCCC1)c1ccc(C(=O)OCC2CCCCC2)cc1 | 39.2 | 12.6 | 45.5% | 19.9% | 21.8 | 26.4
CN1C(=O)C(=O)N(C)C(=O)C1=O | 8.75 | 11.2 | 10.7% | 7.1% | 12.8 | 9.6
CCCCCCCCCCCCCCCCS(=O)(=O)N/N=C/c1ccc(N(C)C)cc1 | 26.1 | 13.3 | 17.1% | 12.3% | 1.95 | 13.7
O=[N+]([O-])c1cccc2c(-c3nccc4c([N+](=O)[O-])cccc34)nccc12 | -16.9 | -1.35 | -19.4% | -21.8% | -16.2 | -19
C/C(=N/N(C)C)c1ccc(C)cc1 | 20.3 | -5.75 | 3.25% | -26.9% | 0.6 | 12.5
O=C1C(=O)N(C2CCCCC2)C(=S)N1C1CCCCC1 | -31.9 | -30.1 | -62.1% | -2.5% | -5.2 | 12.3
Cc1ccc(S(=O)(=O)N/N=C2/CC3CCC2C3)cc1 (stereo not given) | 5 | 1.3 | -19.7% | -9.4% | 17.3 | -15.3
O=C1NC(=O)/C(=C/CCCO)N1 | 2.85 | -5.3 | -10.4% | -8.95% | -0.25 | -6.6
C=CCO[Si](C=C)(OCC=C)OCC=C | 31.8 | -10.9 | -5.35% | 10.7% | 9.6 | -3.95
